# Experimental data published in PubChem BioAssay (Tox21).
# Records with an inconclusive call do not appear. Activity calls are given as the source filed them. The call rests on the fitted dose curve.
# Assay: qHTS assay to identify small molecule agonists or antagonists of the thyroid stimulating hormone receptor (TSHR) signaling pathway - wild type cell line counter screen (AID 1259384)
# Conditions: HEK293 wild type, cAMP HTRF counter-screen, hits give high values; series mostly up to 92.4 µM; cAMP activity change: at the top concentration
# Excerpt: U.S. Tox21 Program National Center for Advancing Translational Sciences [NCATS] NIH Chemical Genomics Center [NCGC] U.S. Environmental Protection Agency [EPA] National Institutes of Environmental Health Sciences [NIEHS] National Toxicology Program [NTP] U.S. Food and Drug Administration [FDA] Tox21 Assay Overview: TSHR is the receptor for thyrotropin (thyroid stimulating hormone or TSH), a member of the glycoprotein hormone family. TSH is released by the anterior pituitary gland and is the main regulator of thyroid gland growth and development. Upon binding circulating thyrotropin, a G-protein signal cascade activates adenylyl cyclase and […] cAMP concentration is increased. cAMP is a key second messenger involved extensively in cellular signal transduction pathways associated with the majority of G-protein coupled receptors (GPCRs). The activation of these GPCRs by neurotransmitters, lipids, nucleotides, peptides and hormones results in the activation or the inhibition of plasma membrane-bound adenylate cyclase through heterotrimeric G-proteins. A cell-based TSHR-Hek293 assay can be used to identify TSHR agonists. To eliminate the false positive compounds identified from screening a cell-based TSHR-Hek293 cell line, cAMP assay in a wild type Hek293 cells was used as a counter screening.
# Tox21 Assay Protocol Summary: Hek293 cells (wild type) were dispensed at 800 cells/4 uL/well in 1536-well white plates using a Multidrop dispenser. After the assay plates were incubated at a 37 C/5% CO2 incubator for 18 hrs, 23 nL of compounds dissolved in DMSO, positive controls or DMSO only was transferred to the assay plate by a pin tool, followed by 1 ul medium containing Ro20-1724. After 30 min of incubation at room temperature, 2.5 ul/well of cAMP-d2 and 2.5 ul/well of anti-cAMP-cryptate were added respectively into the assay plates using a Flying Reagent Dispenser. The plates were incubated at room temperature for 1 hr. The fluorescence intensity in the plates was measured using an Envision plate reader. Each test compound was measured at 15 concentrations and in triplicates.
# On the % scale 0 is the no-effect control and ±100 the full control effect.
Compound,cAMP activity change,outcome
OC(Cc1ccccc1Cl)(Cn1[nH]cnc1=S)C1(Cl)CC1 (centres undefined),-0.352% (inactive),
ClC(Cl)=C(c1ccc(Cl)cc1)c1ccccc1Cl,-1.6% (inactive),
N#Cc1cc([N+](=O)[O-])ccc1N,-6.4% (inactive),
Cc1nnc2n1-c1sc(CCc3ccc(CC(C)C)cc3)cc1C(c1ccccc1Cl)=NC2C (centres undefined),-6.42% [at 42.5 µM] (inactive),
Oc1c(I)cc(I)cc1I,1.94% (inactive),
O=S(=O)(C(Cl)(Cl)Cl)C(Cl)(Cl)Cl,0.344% (inactive),
Cc1cc(C(C)(C)c2ccc(O)c(C)c2)ccc1O,-2.86% (inactive),
Cc1cc(C)c(C(=O)P(=O)(c2ccccc2)c2ccccc2)c(C)c1,-0.219% (inactive),
O=[N+]([O-])c1c(Cl)c(Cl)cc(Cl)c1Cl,-7.5% (inactive),
COc1ccc(C(c2ccc(OC)cc2)C(Cl)(Cl)Cl)cc1,-2.21% (inactive),
CNC(=O)Oc1cc(C)c(SC)c(C)c1,-0.623% (inactive),
Cc1ccc2nc3sc(=O)sc3nc2c1,3.67% [at 18.9 µM] (inactive),
CCN(CC)C(=O)Cl,5.58% (inactive),
CC(c1ccccc1)(c1ccc(O)cc1)c1ccc(O)cc1,0.391% (inactive),
COc1cc(OC)c(OC)cc1C=O,-1.73% (inactive),
O=C1C(I)=CC(=C(c2cc(I)c(O)c(I)c2)c2ccccc2C(=O)O)C=C1I,3.63% [at 42.5 µM] (inactive),
CC1COC(Cn2cncn2)(c2ccc(Oc3ccc(Cl)cc3)cc2Cl)O1 (centres undefined),0.149% (inactive),
O=C(Nc1ccccc1-c1ccc(Cl)cc1)c1cccnc1Cl,-0.0135% (inactive),
OCC(c1ccc(Cl)cc1)c1ccc(Cl)cc1,-0.538% (inactive),
CO/C=C(/C(=O)OC)c1ccccc1Oc1cc(Oc2ccccc2C#N)ncn1,-3.48% (inactive),
c1ccc2c(c1)Sc1ccccc1N2CC1CN2CCC1CC2 (centres undefined),0.25% [at 42.5 µM] (inactive),
CN1CSC(=S)N(C)C1,,inactive
Nc1ccc([N+](=O)[O-])cc1,5.1% (inactive),
Cc1ccc(N(SC(F)(Cl)Cl)S(=O)(=O)N(C)C)cc1,5.16% (inactive),
